# Assay results from PubChem BioAssay (Tox21).
# Where “and” joins values, the source holds several entries; their conditions need not be identical. Equal entries are not always repeated. Results filed as inconclusive are left out. A call without a number means that no potency is given here. The source holds several records for some structures; these can differ, active in one and inactive in another. Calls of active or inactive are those of the source. Unless noted, calls come from the whole dose curve; as a rule, active = well fitted curve in the direction sought with a large enough effect in the repeat runs; inconclusive = weak or mixed curves; inactive = no such curve, though single readings can be large; an effect the other way counts as inactive or inconclusive. Residues, ends and D or L forms follow the SMILES beside them.
# Columns and labels:
# [1] = target: Thyrotropin-releasing hormone receptor (Homo sapiens) (UniProt P34981); experiment: qHTS assay to identify small molecule agonists of the thyrotropin-releasing hormone receptor (TRHR) signaling pathway (AID 1346891; calls by dose curve; note: series mostly up to about 58 µM)
# Sequence of Thyrotropin-releasing hormone receptor (Homo sapiens) (P34981 whole entry, looked up): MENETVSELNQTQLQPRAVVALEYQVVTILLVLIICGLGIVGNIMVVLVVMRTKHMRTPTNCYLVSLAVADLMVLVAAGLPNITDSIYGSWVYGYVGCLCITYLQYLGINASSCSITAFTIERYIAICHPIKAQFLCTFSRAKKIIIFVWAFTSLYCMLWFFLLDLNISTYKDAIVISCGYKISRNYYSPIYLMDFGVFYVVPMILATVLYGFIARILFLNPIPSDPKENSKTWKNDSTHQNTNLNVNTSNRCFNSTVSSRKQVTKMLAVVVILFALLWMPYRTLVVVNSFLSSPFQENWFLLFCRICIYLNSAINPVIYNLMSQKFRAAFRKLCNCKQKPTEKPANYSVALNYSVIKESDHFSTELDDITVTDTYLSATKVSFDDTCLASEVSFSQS
# Outline: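 Agonist-mode intracellular calcium readout: kinetic fluorescence over 3 min at 1 s intervals after compound addition to TRHR-HEK293 cells (18 h seeded, 2 h dye-loaded at 37 C). Fifteen concentrations, triplicates.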
# [2] = Human pregnane X receptor (PXR) small molecule agonists, qHTS cell viability counter screen (AID 1346977); note: nearly all actives have a fitted effect of over 50% in size
# Outline: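 Same-well viability read: CellTiter-Fluor added after 23 hr compound exposure, fluorescence measured 1 hr later. Cells were PXR-Luc HepG2 seeded at 2,000/well in 5% charcoal-stripped FBS medium, rested 5 hr before dosing at 37 C.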
# [3] = Caspase-3/7 induction in HepG2 cells by small molecules, qHTS assay (AID 1346978); note: nearly all actives have a fitted effect of over 15% in size; note: potency is the fitted concentration of half-maximal effect
# Outline: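 Caspase-3/7 induction was measured by Caspase-Glo 3/7 luminescence (30 min, room temperature) after a 17 hr compound exposure of wild-type HepG2 cells seeded at 2,000 per well and pre-incubated 5 hr.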
# [4] = Caspase-3/7 induction in CHO-K1 cells by small molecules, qHTS cell viability counter screen (AID 1346979); note: nearly all actives have a fitted effect of over 35% in size; note: potency is the fitted concentration of half-maximal effect
# Outline: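 Cytotoxicity counter screen: CellTiter-Fluor added to compound-treated wild-type CHO-K1 cells at 16 h (37C, 5% CO2), fluorescence measured 1 h later; same wells as caspase-3/7 measurement.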
# [5] = Caspase-3/7 induction in CHO-K1 cells by small molecules, qHTS assay (AID 1346980); note: nearly all actives have a fitted effect of over 15% in size
# Outline: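 Luminescent Caspase-Glo 3/7 read (30min, room temperature) quantified apoptosis induction. Cells were wild-type CHO-K1, treated with compound for 17hr at 37 C and 5% CO2.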
# [6] = Caspase-3/7 induction in HepG2 cells by small molecules, qHTS cell viability counter screen (AID 1346981); note: series mostly up to about 92 µM; nearly all actives have a fitted effect of over 30% in size
# Outline: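 Counter screen for cytotoxicity: HepG2 exposed 16 hr to compounds, then CellTiter-Fluor viability signal (fluorescence, 1 hr reagent incubation).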
# [7] = target: Nuclear receptor subfamily 1 group I member 2 (Homo sapiens) (UniProt O75469); experiment: Human pregnane X receptor (PXR) small molecule agonists, qHTS assay (AID 1346982); note: nearly all actives have a fitted effect of over 35% in size; note: potency is the fitted concentration of half-maximal effect
# Sequence of Nuclear receptor subfamily 1 group I member 2 (Homo sapiens) (O75469 whole entry, looked up): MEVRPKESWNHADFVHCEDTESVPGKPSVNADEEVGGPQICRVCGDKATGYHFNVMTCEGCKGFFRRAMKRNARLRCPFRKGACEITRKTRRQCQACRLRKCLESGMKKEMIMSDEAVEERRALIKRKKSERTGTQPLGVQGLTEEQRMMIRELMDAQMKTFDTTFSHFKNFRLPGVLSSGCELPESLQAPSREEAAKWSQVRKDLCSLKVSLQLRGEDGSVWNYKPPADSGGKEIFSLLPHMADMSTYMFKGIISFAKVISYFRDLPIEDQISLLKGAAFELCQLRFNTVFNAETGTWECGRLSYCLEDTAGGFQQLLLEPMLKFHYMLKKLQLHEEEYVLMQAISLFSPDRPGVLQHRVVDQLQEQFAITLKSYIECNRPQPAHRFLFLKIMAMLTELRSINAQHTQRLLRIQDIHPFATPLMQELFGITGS
# Outline: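 Luminescence (ONE-Glo, 30 min RT) after 24 hr compound exposure of PXR-Luc HepG2 cells; cells rested 5 hr post-plating in 5% charcoal-stripped FBS medium.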
# [8] = target: Nuclear receptor subfamily 1 group I member 2 (Rattus norvegicus) (UniProt Q9R1A7); experiment: Rat pregnane X receptor (rPXR) activation by small molecules, qHTS assay (AID 1346983); conditions: rPXR luciferase reporter cells, One-Glo luminescence, 24 h; stronger effect = higher value; note: nearly all actives have a fitted effect of over 20% in size
# Sequence of Nuclear receptor subfamily 1 group I member 2 (Rattus norvegicus) (Q9R1A7 whole entry, looked up): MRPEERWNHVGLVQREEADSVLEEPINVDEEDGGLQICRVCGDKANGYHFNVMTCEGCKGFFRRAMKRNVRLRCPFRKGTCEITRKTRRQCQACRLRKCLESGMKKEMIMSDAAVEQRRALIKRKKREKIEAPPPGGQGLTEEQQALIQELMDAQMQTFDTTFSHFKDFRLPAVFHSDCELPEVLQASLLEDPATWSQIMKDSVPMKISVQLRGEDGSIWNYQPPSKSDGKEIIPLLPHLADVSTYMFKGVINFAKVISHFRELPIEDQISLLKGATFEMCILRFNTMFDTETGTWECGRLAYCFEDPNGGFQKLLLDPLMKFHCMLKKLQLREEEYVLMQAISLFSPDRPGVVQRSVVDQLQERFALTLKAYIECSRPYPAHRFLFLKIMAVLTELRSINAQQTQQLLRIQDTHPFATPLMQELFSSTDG
# Outline: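 Luminescent readout (One-Glo luciferase, 30 min room temperature) followed 24 hr compound treatment at 37 C of rPXR cells plated 2,000 per well and preincubated 5hr; qHTS format with compounds delivered in DMSO.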
# [9] = target: Nuclear receptor subfamily 1 group I member 2 (Homo sapiens) (UniProt O75469); experiment: Human pregnane X receptor (PXR) activation by small molecules, qHTS assay (AID 1346985); note: nearly all actives have a fitted effect of over 40% in size
# Outline: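 DPX-2 cells (HepG2 co-transfected with a PXR response element and a CYP3A4-promoter luciferase construct) were seeded at 2,000 per well, rested 5 hr at 37C, then exposed to DMSO-dissolved compounds for 24 hr. Activation was read as luciferase luminescence.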
# [10] = target: Cytochrome P450 2D6 (Homo sapiens) (UniProt P10635); experiment: Cytochrome P450 Family 2 Subfamily D Member 6 (CYP2D6) small molecule antagonists: luciferase reporter qHTS assay (AID 1671196); note: nearly all actives have a fitted effect of over 50% in size; note: potency is the fitted concentration of half-maximal effect
# Sequence of Cytochrome P450 2D6 (Homo sapiens) (P10635 whole entry, looked up): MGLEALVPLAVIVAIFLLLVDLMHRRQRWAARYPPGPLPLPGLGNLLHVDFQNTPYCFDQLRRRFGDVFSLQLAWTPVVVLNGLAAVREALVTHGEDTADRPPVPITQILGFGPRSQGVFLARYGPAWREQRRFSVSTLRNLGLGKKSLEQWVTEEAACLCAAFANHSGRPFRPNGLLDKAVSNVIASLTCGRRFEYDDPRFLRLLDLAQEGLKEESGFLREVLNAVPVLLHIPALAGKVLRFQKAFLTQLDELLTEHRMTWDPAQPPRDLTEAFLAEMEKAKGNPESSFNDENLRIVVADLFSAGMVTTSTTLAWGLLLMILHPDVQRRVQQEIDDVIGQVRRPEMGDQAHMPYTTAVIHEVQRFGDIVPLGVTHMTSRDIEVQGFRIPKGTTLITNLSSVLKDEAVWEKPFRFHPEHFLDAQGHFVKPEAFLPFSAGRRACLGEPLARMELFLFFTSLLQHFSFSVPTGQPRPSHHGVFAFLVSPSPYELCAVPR
# Outline: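 Inhibition of CYP2D6 was gauged by loss of luminescence, since light produced tracks the luciferin generated from a proluciferin substrate. A 10 min room-temperature preincubation preceded 1 h NADPH-supported turnover.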
# [11] = target: Cytochrome P450 2C19 (Homo sapiens) (UniProt P33261); experiment: Cytochrome P450 Family 2 Subfamily C Member 19 (CYP2C19) small molecule antagonists: luciferase reporter qHTS assay (AID 1671197); note: nearly all actives have a fitted effect of over 65% in size; note: potency is the fitted concentration of half-maximal effect
# Sequence of Cytochrome P450 2C19 (Homo sapiens) (P33261 whole entry, looked up): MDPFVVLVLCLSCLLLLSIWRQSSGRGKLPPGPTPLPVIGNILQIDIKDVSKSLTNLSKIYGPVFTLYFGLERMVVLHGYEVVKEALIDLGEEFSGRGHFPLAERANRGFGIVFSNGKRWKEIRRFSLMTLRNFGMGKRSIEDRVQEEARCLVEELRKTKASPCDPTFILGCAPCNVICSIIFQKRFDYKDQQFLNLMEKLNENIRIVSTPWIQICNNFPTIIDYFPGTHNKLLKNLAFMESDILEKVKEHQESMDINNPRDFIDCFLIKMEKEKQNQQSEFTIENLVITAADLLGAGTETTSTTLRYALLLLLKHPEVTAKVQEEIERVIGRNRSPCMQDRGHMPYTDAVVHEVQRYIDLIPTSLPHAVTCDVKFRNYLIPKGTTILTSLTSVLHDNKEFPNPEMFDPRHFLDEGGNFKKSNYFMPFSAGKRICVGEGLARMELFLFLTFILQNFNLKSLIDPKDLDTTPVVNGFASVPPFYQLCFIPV
# Outline: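 Luminescent readout of CYP2C19 activity: luciferin product detected 20 min after adding detection reagent. Before that, compound and enzyme-substrate mix preincubated 10 min at room temperature; NADPH-regenerating system started a 1 h, 37C reaction. Ketoconazole as positive control.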
# [12] = target: Cytochrome P450 2C9 (Homo sapiens) (UniProt P11712); experiment: Cytochrome P450 Family 2 Subfamily C Member 9 (CYP2C9) small molecule antagonists: luciferase reporter qHTS assay (AID 1671198); note: series mostly up to about 120 µM; nearly all actives have a fitted effect of over 50% in size
# Sequence of Cytochrome P450 2C9 (Homo sapiens) (P11712 whole entry, looked up): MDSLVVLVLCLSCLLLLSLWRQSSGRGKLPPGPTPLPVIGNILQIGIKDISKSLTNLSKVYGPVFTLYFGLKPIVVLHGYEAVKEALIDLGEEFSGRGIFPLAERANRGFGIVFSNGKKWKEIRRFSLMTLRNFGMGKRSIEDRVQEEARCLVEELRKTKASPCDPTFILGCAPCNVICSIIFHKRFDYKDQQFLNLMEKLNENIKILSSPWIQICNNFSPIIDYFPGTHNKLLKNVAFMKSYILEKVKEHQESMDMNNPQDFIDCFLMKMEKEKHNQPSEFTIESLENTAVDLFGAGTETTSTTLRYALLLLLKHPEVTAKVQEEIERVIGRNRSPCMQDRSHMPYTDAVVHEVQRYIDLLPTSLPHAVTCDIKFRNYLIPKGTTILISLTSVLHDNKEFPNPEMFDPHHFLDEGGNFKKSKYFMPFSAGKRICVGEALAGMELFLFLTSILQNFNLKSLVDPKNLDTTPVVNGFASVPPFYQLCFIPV
# Outline: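 Enzyme-substrate mix preincubated with compound 10 min at room temperature; reaction started with NADPH regeneration solution, 1 h 37C. Luminescent luciferin product read after 20 min detection reagent.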
# [13] = target: Voltage-gated inwardly rectifying potassium channel KCNH2 (Homo sapiens) (UniProt Q12809); experiment: Human Ether-a-go-go-Related Gene (hERG) channel small molecule antagonists: fluorescence cell-based qHTS assay (AID 1671200); note: series mostly up to about 77 µM; nearly all actives have a fitted effect of over 50% in size
# Sequence of Voltage-gated inwardly rectifying potassium channel KCNH2 (Homo sapiens) (Q12809 whole entry, looked up): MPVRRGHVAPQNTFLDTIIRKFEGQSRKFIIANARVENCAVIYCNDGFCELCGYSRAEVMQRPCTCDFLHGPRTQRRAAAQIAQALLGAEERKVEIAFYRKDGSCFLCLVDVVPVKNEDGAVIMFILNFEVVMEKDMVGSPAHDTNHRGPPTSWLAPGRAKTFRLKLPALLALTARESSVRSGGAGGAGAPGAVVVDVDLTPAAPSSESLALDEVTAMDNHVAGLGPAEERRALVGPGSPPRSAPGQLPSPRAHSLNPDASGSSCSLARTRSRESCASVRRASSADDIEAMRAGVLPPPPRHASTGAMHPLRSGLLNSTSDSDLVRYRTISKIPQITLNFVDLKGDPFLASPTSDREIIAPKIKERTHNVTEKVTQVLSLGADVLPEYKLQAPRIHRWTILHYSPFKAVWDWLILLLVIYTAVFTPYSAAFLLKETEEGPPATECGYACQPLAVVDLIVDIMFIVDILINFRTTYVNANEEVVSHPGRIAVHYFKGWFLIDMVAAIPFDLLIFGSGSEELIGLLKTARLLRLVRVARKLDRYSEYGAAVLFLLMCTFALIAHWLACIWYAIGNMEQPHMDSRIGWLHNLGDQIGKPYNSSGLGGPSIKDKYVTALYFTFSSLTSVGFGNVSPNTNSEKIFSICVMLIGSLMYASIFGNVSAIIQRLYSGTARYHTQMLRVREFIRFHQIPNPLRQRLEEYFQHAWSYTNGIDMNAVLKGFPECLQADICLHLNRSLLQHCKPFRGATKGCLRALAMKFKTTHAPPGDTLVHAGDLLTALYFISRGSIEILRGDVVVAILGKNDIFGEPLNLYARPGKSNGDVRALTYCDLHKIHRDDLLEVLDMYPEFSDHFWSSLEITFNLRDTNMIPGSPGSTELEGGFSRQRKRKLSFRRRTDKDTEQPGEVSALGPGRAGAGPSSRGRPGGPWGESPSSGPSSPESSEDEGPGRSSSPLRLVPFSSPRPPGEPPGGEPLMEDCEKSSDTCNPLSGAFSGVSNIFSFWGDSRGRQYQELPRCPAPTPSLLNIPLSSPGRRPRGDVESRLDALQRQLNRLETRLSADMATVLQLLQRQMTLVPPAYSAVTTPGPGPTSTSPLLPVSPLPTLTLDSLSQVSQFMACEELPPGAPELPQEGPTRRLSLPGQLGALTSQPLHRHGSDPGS
# Outline: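 Thallium flux as potassium surrogate: FluxOR II dye loaded 1 h at room temperature into hERG-expressing U2OS cells, then stimulus buffer added after 10 min. Kinetic 480 nm excitation/540 nm emission read, 2 min.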
# [14] = target: Cytochrome P450 3A4 (Homo sapiens) (UniProt P08684); experiment: Cytochrome P450 Family 3 Subfamily A Member 4 (CYP3A4) small molecule antagonists: luciferase reporter qHTS assay (AID 1671201)
# Sequence of Cytochrome P450 3A4 (Homo sapiens) (P08684 whole entry, looked up): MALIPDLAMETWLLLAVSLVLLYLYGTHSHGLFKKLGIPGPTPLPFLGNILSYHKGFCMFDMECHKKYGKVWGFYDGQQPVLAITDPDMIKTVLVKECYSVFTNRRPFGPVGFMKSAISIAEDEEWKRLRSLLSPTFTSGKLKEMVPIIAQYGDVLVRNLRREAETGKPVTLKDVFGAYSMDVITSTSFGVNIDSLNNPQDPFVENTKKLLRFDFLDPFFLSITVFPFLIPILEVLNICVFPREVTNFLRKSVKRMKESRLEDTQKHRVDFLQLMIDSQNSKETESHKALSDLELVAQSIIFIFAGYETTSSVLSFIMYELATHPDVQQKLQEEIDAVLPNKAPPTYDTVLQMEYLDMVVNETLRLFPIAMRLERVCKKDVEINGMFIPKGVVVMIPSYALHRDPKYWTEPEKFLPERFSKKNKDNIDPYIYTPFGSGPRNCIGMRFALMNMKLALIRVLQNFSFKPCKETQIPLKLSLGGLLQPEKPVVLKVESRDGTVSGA
# Outline: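 Recombinant human CYP3A4 converts a proluciferin substrate to luciferin over 1 h at room temperature after NADPH regeneration solution is added (compound preincubated 10 min); detection reagent stops reaction, luminescence read 20 min later as relative units.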
# [15] = target: Cytochrome P450 1A2 (Homo sapiens) (UniProt P05177); experiment: Cytochrome P450 Family 1 Subfamily A Member 2 (CYP1A2) small molecule antagonists: luciferase reporter qHTS assay (AID 1671199); note: nearly all actives have a fitted effect of over 50% in size; note: potency is the fitted concentration of half-maximal effect
# Sequence of Cytochrome P450 1A2 (Homo sapiens) (P05177 whole entry, looked up): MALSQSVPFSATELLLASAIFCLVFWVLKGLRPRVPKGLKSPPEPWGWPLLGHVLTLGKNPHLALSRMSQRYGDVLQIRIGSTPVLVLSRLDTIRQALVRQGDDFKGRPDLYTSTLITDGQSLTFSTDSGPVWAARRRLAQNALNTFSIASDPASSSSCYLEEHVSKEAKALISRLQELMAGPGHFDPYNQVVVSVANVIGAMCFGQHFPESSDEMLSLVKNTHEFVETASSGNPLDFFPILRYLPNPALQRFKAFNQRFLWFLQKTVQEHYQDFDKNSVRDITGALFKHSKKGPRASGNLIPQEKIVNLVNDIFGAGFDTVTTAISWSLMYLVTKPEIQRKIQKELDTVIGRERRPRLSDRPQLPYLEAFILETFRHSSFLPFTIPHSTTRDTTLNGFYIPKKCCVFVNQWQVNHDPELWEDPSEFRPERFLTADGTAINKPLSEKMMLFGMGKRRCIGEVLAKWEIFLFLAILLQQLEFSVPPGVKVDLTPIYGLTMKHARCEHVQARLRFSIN
# Outline: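 Signal from luciferin formed by CYP1A2 from a proluciferin substrate is read as luminescence, expressed in relative luminescence units. Compounds sit with enzyme 10 min, NADPH-driven reaction runs 1 h, all at room temperature.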
SMILES,outcome [1],Potency [2],Potency [3],Potency [4],outcome [5],Potency [6],Potency [7],max activation [8],Potency [9],Potency [10],Potency [11],Potency [12],outcome [13],Potency [14],Potency [15]
CCOc1ccc(NC(=O)CC(C)O)cc1 (configuration not stated),inactive,inactive,inactive,inactive,inactive,inactive,inactive,0.554% (inactive),inactive,32.1 µM (active) and inactive,inactive,inactive,inactive,inactive,–
CC(O)C(=O)O (configuration not stated),inactive,inactive,inactive,inactive,inactive,inactive,inactive,-1.38% (inactive),inactive,inactive and 11 µM (active),inactive and 81.1 µM (active),inactive,inactive,inactive,inactive and 24.5 µM (active)
Nc1ccn([C@H]2CC[C@@H](CO)O2)c(=O)n1,inactive,inactive,inactive,inactive,inactive,inactive,inactive,–,–,inactive,78.3 µM (active) and inactive,inactive,inactive,inactive,inactive
Cc1cc(=O)n(-c2ccccc2)n1C,inactive,inactive,inactive,inactive,inactive,inactive,inactive,–,–,inactive,inactive,–,inactive,inactive,inactive
CC(O)CN(CCN(CC(C)O)CC(C)O)CC(C)O (configuration not stated),inactive,inactive,inactive,inactive,inactive,inactive,inactive,-4.71% (inactive),inactive,36.2 µM (active),inactive,inactive,inactive,inactive,inactive
CCCCCCCCCCCCCCCC(=O)O,inactive,inactive,inactive,inactive,inactive,inactive,inactive,–,inactive,inactive,80.5 µM (active) and inactive,inactive,inactive,inactive,39.9 µM (active) and inactive
CC(=O)Nc1nnc(S(N)(=O)=O)s1,inactive,inactive,inactive,inactive,inactive,inactive,inactive,–,–,inactive,inactive,inactive,inactive,inactive,inactive
NC(=O)c1cnccn1,inactive,inactive,inactive,inactive,inactive,–,inactive,–,–,19.7 µM (active) and inactive,inactive,inactive,inactive,inactive,inactive
COC(=O)[C@H](Cc1ccccc1)NC(=O)[C@@H](N)CC(=O)O (H-Asp-Phe-OMe),inactive,inactive,inactive,inactive,inactive,–,inactive,-3.24% (inactive) and -1.16% (inactive),inactive,inactive,inactive,inactive,inactive,inactive,inactive
O=C(C1CCCCC1)N1CC(=O)N2CCc3ccccc3C2C1 (configuration not stated),inactive,inactive,inactive,inactive,inactive,–,30.6 µM (active),–,–,inactive,7.95 µM (active) and 17.8 µM (active) and 9.77 µM (active),inactive,inactive,–,31.7 µM (active) and 28.3 µM (active) and 17.4 µM (active)
Oc1ccc(/C=C/c2cc(O)cc(O)c2)cc1,inactive,inactive,inactive,69.2 µM (active) and 61.1 µM (active),inactive,–,61.7 µM (active) and 30.6 µM (active) and 29.8 µM (active),-1.25% (inactive),–,–,–,–,inactive,–,–
CC(C)[C@@H]1CC[C@@H](C)C[C@H]1O,inactive,inactive,69.5 µM (active) and inactive,inactive,inactive,inactive,31 µM (active) and inactive,-1.21% (inactive),inactive,inactive,inactive,inactive,inactive,inactive,inactive
O=C(O)CS,inactive,inactive,inactive,inactive and 61.6 µM (active),inactive,–,inactive,–,–,inactive,inactive,inactive,inactive,inactive,inactive
CC1(C)[C@@H]2CC[C@@]1(C)C(=O)C2,inactive,inactive,inactive,inactive,inactive,–,inactive,-1.13% (inactive),inactive,inactive,inactive,inactive,inactive,inactive,inactive
